The test system of test [1] is CP268. In words: qHTS profiling for inhibitors of Plasmodium falciparum proliferation (AID 504749).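 Further: 0% = DMSO vehicle and full inhibition = artemisinin control; nearly all actives have a fitted effect of over 60% in size.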 To be noted: P. falciparum in erythrocytes, SYBR Green DNA, 72 h; series mostly up to 28.7 µM. Summed up:
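In a 72 h erythrocytic culture (37 C, humidified, 5% CO2) at 2.5% hematocrit and 0.3% starting parasitemia, compounds were tested; SYBR Green I in detergent lysis buffer stained parasite DNA overnight.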
(In general: In qHTS, concentration-response curves come from the screen itself.)

Test [2] has as its target Cytochrome P450 2C19 (Homo sapiens) (UniProt P33261). In words: qHTS Assay for Inhibitors and Substrates of Cytochrome P450 2C19 (AID 899). Further: nearly all actives have a fitted effect of over 60% in size. Further: potency means the concentration at half of the fitted maximal effect. An outline of the steps: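 Luminescence readout of luciferin formed from 10uM Luciferin-H EGE (KM level) by 5 nM CYP2C19 in 50mM KPO4. 60 min NADPH-driven reaction at 37C after 10 min compound preincubation; data scaled to 57uM ketoconazole inhibition.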

The target in test [3] is Cytochrome P450 2C9 (Homo sapiens) (UniProt P11712). In words: qHTS Assay for Inhibitors and Substrates of Cytochrome P450 2C9 (AID 883). Further: nearly all actives have a fitted effect of over 60% in size. Further: potency means the concentration at half of the fitted maximal effect. An outline of the steps: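 Luminescent read-out of deoxyluciferin hydroxylation, normalized to 57uM sulphaphenazole (AC100). Reaction: 10nM enzyme, 100uM Luciferin-H (equal to KM), 25mM KPO4, 10 min compound preincubation, then 60 min with NADPH regeneration, both at 37C.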
Sequence of Cytochrome P450 2C9 (Homo sapiens) (P11712 whole entry, looked up): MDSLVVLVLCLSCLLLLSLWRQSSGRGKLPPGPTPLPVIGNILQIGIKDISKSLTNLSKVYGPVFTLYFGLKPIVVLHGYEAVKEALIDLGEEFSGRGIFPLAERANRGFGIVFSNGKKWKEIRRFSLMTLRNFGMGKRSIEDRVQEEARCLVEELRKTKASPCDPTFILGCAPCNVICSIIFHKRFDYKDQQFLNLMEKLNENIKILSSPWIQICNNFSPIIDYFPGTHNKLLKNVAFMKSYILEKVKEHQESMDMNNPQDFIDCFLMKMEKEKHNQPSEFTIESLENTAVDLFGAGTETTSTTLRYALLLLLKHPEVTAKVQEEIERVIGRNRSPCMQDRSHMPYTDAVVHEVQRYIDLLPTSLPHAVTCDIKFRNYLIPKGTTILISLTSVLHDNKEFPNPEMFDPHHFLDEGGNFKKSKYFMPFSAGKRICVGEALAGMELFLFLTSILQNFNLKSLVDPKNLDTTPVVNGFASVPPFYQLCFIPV

A short description of test [4]: Cell Viability - H-4-II-E (AID 543).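 Further: cells exposed to compound for 40 hours; on the % scale 0 is the no-effect control and ±100 the full control effect; nearly all actives have a fitted effect of over 35% in size.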 Summed up: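 AC50 from Hill-modelled qHTS concentration-response curves. H-4-II-E rat hepatoma cells in complete medium, 40 hr exposure at 37 °C, viability by CellTiter-Glo ATP luminescence.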
A short description of test [5]: Cellular Toxicity (caspase-3) HUV-EC-C (AID 656).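 Further: 0% = DMSO basal and 100% = 100 µM tamoxifen.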 Summed up:
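HUV-EC-C cells (1000/well) in complete medium, compound-treated 16 h at 37 °C; caspase-3/7 activity read by Caspase-Glo 3/7 luminescence. Normalized to DMSO (basal) and 100 uM tamoxifen (100%); AC50 from Hill-equation concentration-response fits.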

Test [6] is described as follows: Cellular Toxicity (caspase-3) BJ (AID 658). An outline of the steps: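 Caspase-Glo 3/7 luminescence, read 1 hr after reagent at room temperature, in normal BJ fibroblasts exposed 16 hours at 37 °C. AC50 values from Hill-equation concentration-response, scaled between DMSO basal and 10 uM staurosporine as 100%.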
The nature of test [7]: Cellular Toxicity (caspase-3) SK-N-SH (AID 661). An outline of the steps:
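Apoptosis readout in SK-N-SH neuroblastoma: Caspase-Glo 3/7 luminescence following 16 hr treatment in complete culture medium. Normalization used DMSO and 10 uM staurosporine controls.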

Test [8] can be described thus: Cellular Toxicity (caspase-3) H-4-II-E (AID 663).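 Further: cells exposed to compound for 16 hr before readout; 0% = DMSO basal and 100% = 100 µM tamoxifen.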 Summed up:
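Caspase 3/7 activation measured by luminescent aminoluciferin substrate cleavage after 16 hr compound treatment of H-4-II-E cells in complete medium. Increase normalized between DMSO (basal) and 100 uM tamoxifen (100%); Hill-equation AC50 from concentration-response.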

A short description of test [9]: Cellular Toxicity (caspase-3) NIH 3T3 (AID 666).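 Further: caspase signal read after 16 h compound exposure; 0% = DMSO basal and 100% = 100 µM tamoxifen stimulation.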 Summed up: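 Activity: caspase-3/7 induction, NIH 3T3 cells, 16 hr treatment at 37°C, luminescent Caspase-Glo detection; AC50 via Hill equation.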
Test [10] can be described thus: Cellular Toxicity (caspase-3) Renal Proximal Tubule (AID 667).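 Further: cells exposed to compound for 16 hours at 37 °C before detection.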 To be noted: renal proximal tubule cells; at 91.7 µM (top of the series), primary cells freshly taken from rat, solvent-only wells 0%, staurosporine 100% unless noted. An outline of the steps: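 Freshly isolated primary rat kidney proximal tubule cells, 1000/well, treated 16 hr at 37 °C, then Caspase-Glo 3/7 luminescence after 1 hr. Normalized to DMSO and 10 uM staurosporine; AC50 from Hill fit.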

The nature of test [11]: MultiTox-Fluor Cytotoxicity Assay - LYMP1-001 - Dead Cells (AID 946). Further: potency means the concentration at half of the fitted maximal effect. Summed up:
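Seed 2500 LYMP1-001 cells/well, incubate 5 hr at 37 C; add compound, 16 hr at 37 C; add MultiTox-Fluor reagent, 60 min RT; read dead-cell fluorescence Ex/Em=485/520. Normalize to DMSO and 15 uM tetraoctylammonium bromide.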

Test [12] in a line: Cell Viability - LYMP1-002 - Assay at 16 hr (AID 948).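 Further: 0% = DMSO alone and full effect = 92 µM tetraoctylammonium bromide.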 An outline of the steps:
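LYMP1-002 human lymphoblastoid cells, 2500/well, were treated with compounds for 16 hr at 37 C in complete medium. Viability was read as intracellular ATP by CellTiter-Glo luminescence, and AC50 was derived from a Hill fit to concentration-response data.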

The target of test [13] is Vitamin D3 receptor (Homo sapiens) (UniProt P11473). In words: qHTS assay for small molecule antagonists of vitamin D receptor signaling (AID 588541; calls by dose curve;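 further: receptor activated by calcitriol during compound treatment; on the % scale 0 is the no-effect control and ±100 the full control effect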). Summed up: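 Antagonist-mode beta-lactamase reporter assay: HEK293T VDR-UAS-bla cells were exposed to titrated compound alongside 1-alpha,25-dihydroxyvitamin D3 at 3 nM final for 16 h. Values were normalized to the 50 nM agonist control and DMSO basal, with IC50 and efficacy from Hill equation fits.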
Sequence of Vitamin D3 receptor (Homo sapiens) (P11473 whole entry, looked up): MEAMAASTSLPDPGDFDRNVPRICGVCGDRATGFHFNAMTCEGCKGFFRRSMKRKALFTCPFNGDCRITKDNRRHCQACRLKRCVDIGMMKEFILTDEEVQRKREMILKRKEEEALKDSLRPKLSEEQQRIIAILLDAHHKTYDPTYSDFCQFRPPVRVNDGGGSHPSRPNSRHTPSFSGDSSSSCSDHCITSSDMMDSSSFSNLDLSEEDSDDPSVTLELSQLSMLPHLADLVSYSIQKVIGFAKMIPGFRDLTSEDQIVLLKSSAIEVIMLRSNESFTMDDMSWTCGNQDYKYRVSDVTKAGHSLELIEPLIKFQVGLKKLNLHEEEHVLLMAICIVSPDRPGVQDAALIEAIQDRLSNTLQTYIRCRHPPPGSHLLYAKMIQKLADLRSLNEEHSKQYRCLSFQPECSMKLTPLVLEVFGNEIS

Test [14] has the same target. In words: qHTS assay for small molecule agonists of vitamin D receptor signaling (AID 588543; calls by dose curve;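 further: 0% = DMSO basal and 100% = reference agonist control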). Summed up: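 VDR-UAS-bla HEK293T cells, 2000/well, 2% charcoal-stripped FBS; compound titration 16 h at 37 C; CCF4 beta-lactamase ratio read. Normalized to 50 nM 1-alpha,25-dihydroxyvitamin D3 (100%) and DMSO; Hill fit gives EC50, efficacy.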
For test [15], the target named is Retinoic acid receptor RXR-alpha (Homo sapiens) (UniProt P19793). In words: qHTS assay for small molecule antagonists of retinoid X receptor alpha signaling (AID 588546; active means well fitted inhibition curve with a large enough effect in the signal ratio, with a control signal flat, not every such curve was filed as active; the % refers to the signal ratio; further: on the % scale 0 is the no-effect control and ±100 the full control effect). To be noted: HEK293T RXRa-UAS-bla, beta-lactamase ratio, antagonist mode. An outline of the steps: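 Beta-lactamase reporter inhibition, read as CCF4 fluorescence ratio (ex 405, em 460/530 nm) after 2 h at RT. HEK293T UAS-bla cells, 2500/well, were stimulated with 9-cis-RA at 500 or 100 nM final alongside test compound for 18 h at 37 C.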
Sequence of Retinoic acid receptor RXR-alpha (Homo sapiens) (P19793 whole entry, looked up): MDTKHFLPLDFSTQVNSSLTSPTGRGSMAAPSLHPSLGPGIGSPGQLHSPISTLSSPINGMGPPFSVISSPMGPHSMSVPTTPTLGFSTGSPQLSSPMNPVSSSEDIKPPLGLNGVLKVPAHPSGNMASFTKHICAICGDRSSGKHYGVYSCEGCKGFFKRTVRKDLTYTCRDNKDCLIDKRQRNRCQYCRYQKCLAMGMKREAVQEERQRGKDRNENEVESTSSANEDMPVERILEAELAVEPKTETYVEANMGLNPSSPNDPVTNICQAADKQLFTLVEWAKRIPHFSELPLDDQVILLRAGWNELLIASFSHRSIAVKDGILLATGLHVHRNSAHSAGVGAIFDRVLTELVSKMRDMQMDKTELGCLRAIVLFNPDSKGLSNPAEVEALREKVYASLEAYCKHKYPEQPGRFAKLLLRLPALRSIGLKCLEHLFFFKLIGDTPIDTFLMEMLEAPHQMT

The target in test [16] is Voltage-gated inwardly rectifying potassium channel KCNH2 (Homo sapiens) (UniProt Q12809). Kind of test: qHTS Assay for Small Molecule Inhibitors of the Human hERG Channel Activity (AID 588834).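 Further: lower thallium flux fluorescence means stronger hERG block; nearly all actives have a fitted effect of over 50% in size.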 Further: potency means the concentration at half of the fitted maximal effect. An outline of the steps:
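Thallium serves as surrogate for K+ influx through BacMam-delivered hERG in U2OS cells. Compounds are added for about 10 minutes after dye loading; stimulation buffer then starts flux, monitored kinetically on FDSS.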

Test [17] in a line: qHTS assay for small molecule agonists of the antioxidant response element (ARE) signaling pathway measured by Nrf2-dependant transcriptional activity (AID 720636; active means well fitted curve in the direction sought with a large enough effect in the repeat runs; an effect the other way counts as inactive or inconclusive;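 further: HepG2 cells with an ARE-driven luciferase reporter; % of control where 0% means no effect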). An outline of the steps:
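Attachment 6 hr at 37 C, then compound versus DMSO vehicle for 16 hr in ARE-luc HepG2 cells (1% dialyzed FBS); luminescence recorded 30 min after ONE-Glo addition at room temperature.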

The nature of test [18]: qHTS assay for cell viability of HEK293 cells (AID 743288). Further: on the % scale 0 is the no-effect control and ±100 the full control effect; nearly all actives have a fitted effect of over 50% in size. The following applies: ATP luminescence (CellTiter-Glo), 18 h; max response: hits give low values. Summed up: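 Steps: plate 2,000 parental HEK293 cells per well; incubate ≥5 h, 37 C; add compounds in DMSO; incubate 18 h, 37 C; add CellTiter-Glo; wait 30 min at room temperature; read luminescence.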
A short description of test [19]: qHTS assay for cell viability of the p53RE-bla HCT-116 cell line (AID 743292). Further: on the % scale 0 is the no-effect control and ±100 the full control effect; nearly all actives have a fitted effect of over 55% in size. Summed up:
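Compound-exposed HCT-116 (p53RE-bla) cells, 4,000 per well, were kept 16 h at 37 C following a 5 h preincubation. Cell number was estimated from total ATP by CellTiter-Glo luminescence read after 30 min at room temperature.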

The target in test [20] is Nuclear receptor subfamily 1 group I member 2 (Rattus norvegicus) (UniProt Q9R1A7). Kind of test: qHTS assay for small molecule activators of the rat pregnane X receptor (rPXR) signaling pathway (AID 651751; call rule not given here; further: 0% is about no effect). The following applies: rPXR reporter cells, luciferase (One-Glo), 24 h.
Sequence of Nuclear receptor subfamily 1 group I member 2 (Rattus norvegicus) (Q9R1A7 whole entry, looked up): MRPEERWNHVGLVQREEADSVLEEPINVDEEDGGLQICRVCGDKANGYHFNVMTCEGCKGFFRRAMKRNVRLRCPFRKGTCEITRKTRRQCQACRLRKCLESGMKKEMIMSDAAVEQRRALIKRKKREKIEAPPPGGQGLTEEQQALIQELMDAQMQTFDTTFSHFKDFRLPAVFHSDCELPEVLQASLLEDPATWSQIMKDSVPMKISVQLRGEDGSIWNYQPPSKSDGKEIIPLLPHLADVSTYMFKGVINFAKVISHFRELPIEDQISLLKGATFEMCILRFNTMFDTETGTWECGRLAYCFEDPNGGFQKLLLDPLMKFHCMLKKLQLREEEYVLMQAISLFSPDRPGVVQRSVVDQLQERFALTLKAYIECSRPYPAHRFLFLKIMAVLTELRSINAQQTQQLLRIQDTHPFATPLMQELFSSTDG

Several values for one entry are separate records, joined by “and”; a condition that tells them apart may be missing. Equal values may be shown once. A number with no mark means an inactive call. Results filed as inconclusive are left out. Activity calls are given as the source filed them. Unless noted, the call rests on the fitted dose curve; in most records, active means well fitted curve in the direction sought with a large enough effect; inconclusive means small, poorly fitted or top-dose-only effect, or another doubt; inactive means no such curve, though single readings can be large; an effect the other way counts as inactive or inconclusive.

Sequence of Voltage-gated inwardly rectifying potassium channel KCNH2 (Homo sapiens) (Q12809 whole entry, looked up): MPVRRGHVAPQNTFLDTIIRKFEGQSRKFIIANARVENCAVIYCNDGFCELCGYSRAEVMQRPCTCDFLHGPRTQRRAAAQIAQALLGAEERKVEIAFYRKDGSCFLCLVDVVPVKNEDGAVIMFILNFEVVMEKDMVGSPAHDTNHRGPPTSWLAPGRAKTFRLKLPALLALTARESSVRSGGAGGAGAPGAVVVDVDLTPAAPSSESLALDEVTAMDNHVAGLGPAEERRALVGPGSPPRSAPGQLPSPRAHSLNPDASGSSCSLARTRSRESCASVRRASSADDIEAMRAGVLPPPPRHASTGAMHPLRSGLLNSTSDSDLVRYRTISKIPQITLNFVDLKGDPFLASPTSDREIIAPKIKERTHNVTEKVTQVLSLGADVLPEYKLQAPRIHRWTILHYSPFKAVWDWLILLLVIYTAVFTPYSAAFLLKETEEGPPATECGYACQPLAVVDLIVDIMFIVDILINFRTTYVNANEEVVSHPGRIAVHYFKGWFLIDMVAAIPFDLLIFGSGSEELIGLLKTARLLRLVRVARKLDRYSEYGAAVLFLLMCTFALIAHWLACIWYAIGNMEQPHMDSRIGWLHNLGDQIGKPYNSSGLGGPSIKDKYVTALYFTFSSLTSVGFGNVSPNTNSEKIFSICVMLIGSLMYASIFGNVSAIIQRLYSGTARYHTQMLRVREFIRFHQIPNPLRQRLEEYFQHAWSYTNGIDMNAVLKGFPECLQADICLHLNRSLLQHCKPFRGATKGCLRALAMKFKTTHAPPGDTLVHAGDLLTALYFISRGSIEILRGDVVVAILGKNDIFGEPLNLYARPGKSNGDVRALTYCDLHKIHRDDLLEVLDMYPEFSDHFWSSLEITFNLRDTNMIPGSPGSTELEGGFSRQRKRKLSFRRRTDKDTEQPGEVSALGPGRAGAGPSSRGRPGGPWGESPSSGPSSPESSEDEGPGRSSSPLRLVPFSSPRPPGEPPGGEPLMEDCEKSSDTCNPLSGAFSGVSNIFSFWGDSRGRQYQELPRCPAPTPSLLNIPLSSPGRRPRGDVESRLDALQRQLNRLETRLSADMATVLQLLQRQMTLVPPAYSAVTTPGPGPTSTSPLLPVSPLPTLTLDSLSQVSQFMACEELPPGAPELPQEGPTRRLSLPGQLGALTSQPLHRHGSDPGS
Sequence of Cytochrome P450 2C19 (Homo sapiens) (P33261 whole entry, looked up): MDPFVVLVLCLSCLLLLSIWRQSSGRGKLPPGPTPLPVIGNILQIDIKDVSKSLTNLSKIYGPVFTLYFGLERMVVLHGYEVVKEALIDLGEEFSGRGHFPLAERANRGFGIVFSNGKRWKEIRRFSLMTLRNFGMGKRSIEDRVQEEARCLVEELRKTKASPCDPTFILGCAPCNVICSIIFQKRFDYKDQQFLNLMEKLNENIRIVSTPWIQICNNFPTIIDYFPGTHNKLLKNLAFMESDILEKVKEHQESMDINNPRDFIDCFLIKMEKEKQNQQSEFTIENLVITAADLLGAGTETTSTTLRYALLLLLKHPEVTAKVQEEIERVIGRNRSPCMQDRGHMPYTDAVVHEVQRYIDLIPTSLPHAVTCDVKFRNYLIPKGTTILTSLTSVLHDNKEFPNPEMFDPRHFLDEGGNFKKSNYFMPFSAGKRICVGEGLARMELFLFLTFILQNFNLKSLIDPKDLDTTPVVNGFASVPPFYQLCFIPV

With `CNC(C)[C@@H](O)c1ccccc1` (stereo partly specified), the Potency entry in [1] was “inactive”.
The same measure, in the same setting: to `CNc1ccc(C(=O)CC(O)CCC(C)C2OC(=O)CC(O)CC(=O)CC(O)CC(O)CC(O)CC(O)CC3(O)CC(O)C(C(=O)OC)C(CC(O[C@@H]4OC(C)C(O)C(N)C4O)/C=C/C=C/C=C/C=C/C=C/C=C/C=C/C2C)O3)cc1` (stereo partly specified) belongs “inactive”; to `COc1cc(N)c(Cl)cc1C(=O)N[C@@H]1CN2CCC1CC2`, “inactive”.
Regarding `C[C@@]12CC[C@H](O)C[C@@H]1CC[C@H]1[C@@H]2C[C@@H](O)[C@]2(C)[C@@H](C3=CC(=O)OC3)CC[C@]12O`, in test [2], the Potency entry is “inactive”.
As for `c1cncc([C@H]2CCCCN2)c1`, the Potency in [3] is 7.94 µM (active); in [2], 5.01 µM (active).
For `C[C@@H]1O[C@H](O[C@@H]2C=C3CC[C@H]4[C@@H](CC[C@]5(C)[C@@H](c6ccc(=O)oc6)CC[C@]45O)[C@@]3(C)CC2)[C@@H](O)[C@H](O)[C@@H]1O`, the Potency entry in [1] is “inactive”.
On to `COC(=O)NC(=S)Nc1ccccc1NC(=S)NC(=O)OC`, for which the Potency result in test [4], in test [11], in test [12], in test [16] and in test [19] was “inactive” in each case. The compound was classed as inactive in test [5], in test [6], in test [7], in [8], in [9] and in [13]. Moreover, the outcome in test [14] and in test [17] was inactive. Further, the caspase-3 activation in test [10] is -3.02%. Further, the max response in test [15] was -8.67% and 3.08%; in test [18], 1.27% and -9.9%; in test [20], 13.9% and 14.6%.
As to `COP(=S)(OC)Oc1ccc([N+](=O)[O-])cc1`, the Potency entry in test [4], in [11], in [12], in test [16] and in [19] was “inactive” throughout. The call in test [5], in test [6], in [7], in test [8], in test [9] and in [13] was inactive. The call in test [14] and in test [17] was inactive. In addition, the caspase-3 activation in test [10] is -6.77% [at 91.7 µM]. Besides, the max response in [15] was -10.1% and -10.7%; in test [18] it was -1.38% and -0.0798%; in test [20], 8.93% and 0.334%.
For the compound `CCCCCCCCCc1ccc(O)cc1`, the Potency result in test [4], in test [12] and in test [19] was “inactive” each time. In addition, the compound was classed as inactive in [5], in test [6], in test [7], in [8], in test [9] and in test [13]. Also, the call in [14] and in test [17] was inactive. Further, the caspase-3 activation in test [10] was 172% (active). The Potency in [11] was 39.8 µM (active); in [16], 31.6 µM (active). For the same compound, the max response in test [15] was 0.938%; in test [18], -7.88%; in test [20], -1.03% and 0.419%.
Turning to `CN1[C@@H]2CC[C@H]1CC(O)C2` (stereo partly specified), the Potency entry in test [3] is “inactive”.
With `C/C=C/c1ccc2c(c1)OCO2`, the Potency result in test [4], in test [11], in test [12], in [16] and in test [19] was “inactive” in each case. For the same compound, the call in test [5], in test [6], in test [7], in [8], in [9] and in [13] was inactive. For the same compound, the compound was classed as inactive in [14] and in [17]. In addition, in [10], the caspase-3 activation was -4.01% [at 91.7 µM]. The max response in test [15] was -0.653%; in test [18], -1.69%; in test [20], 0.551%.

Source of the values: PubChem BioAssay (NCATS).
